# Source: PubChem
# CHRM1 antagonist: human CHRM1 antagonism. P11229. CHO-K1 hM1, Fluo-8 calcium fluorescence, ACh EC80 antagonist. inhibition, % at 3 µM. 360,000 compounds, 1.3% hits. AID 588852;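 active = percent inhibition above its own plate's cutoff, namely the mean of that plate's compound wells plus 3 SD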;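 also: peak over basal fluorescence ratio during 140 s after agonist addition; 0% = ACh EC80 plus DMSO and 100% = DMSO alone without agonist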
# Target sequence (P11229 whole entry, looked up): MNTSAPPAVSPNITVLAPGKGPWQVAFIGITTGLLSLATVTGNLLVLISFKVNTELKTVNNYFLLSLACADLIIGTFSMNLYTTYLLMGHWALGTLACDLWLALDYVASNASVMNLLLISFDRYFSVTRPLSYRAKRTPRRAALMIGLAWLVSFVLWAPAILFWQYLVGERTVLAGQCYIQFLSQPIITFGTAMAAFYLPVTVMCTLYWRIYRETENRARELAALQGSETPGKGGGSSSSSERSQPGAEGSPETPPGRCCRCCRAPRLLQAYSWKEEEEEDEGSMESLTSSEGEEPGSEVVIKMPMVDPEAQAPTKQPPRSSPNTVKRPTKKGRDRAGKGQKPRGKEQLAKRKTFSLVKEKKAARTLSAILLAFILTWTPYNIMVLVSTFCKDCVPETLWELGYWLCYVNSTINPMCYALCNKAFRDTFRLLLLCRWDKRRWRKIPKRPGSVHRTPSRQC
# CHRM1 PAM: human CHRM1 positive allosteric modulation; P11229; CHO-K1 hM1, Fluo-8 calcium fluorescence, ACh EC20; 0% = ACh EC20, 100% = maximal ACh; activation, % at 3 µM; 360,000 compounds, 0.088% hits; AID 588819; in the data active = activation above about 19%, passing the limit was not always enough
# M1 ag: activates human CHRM1 receptor; 360,000 compounds, 0.33% hits; AID 588814; activation, % at 3 µM; P11229; CHO-K1 hM1, Fluo-8 calcium fluorescence, agonist mode; 0% DMSO, 100% acetylcholine EC100;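 active = activation above the run's mean compound activation plus 3 SD, cut at about 16% in these data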;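 also: peak over basal fluorescence ratio within a 140 s kinetic read after compound addition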
# M1 PAM parental: nonselective activator or artifact in parental CHO-K1 calcium assay; activation, % at 3 µM; ATP EC20, Fluo-8 calcium fluorescence; 0% at ATP EC20, 100% at ATP max; 360,000 compounds, 0.02% hits;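 active = activation above the run cutoff, the mean activation of all test compounds plus 3 SD, cut at about 40% in these data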;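 also: peak over basal fluorescence ratio in a 140 s read after ATP addition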
# M1 ag parental: nonselective activator or artifact in parental CHO-K1 cells; Fluo-8 calcium fluorescence; scaled to maximal ATP response, vehicle zero; activation, % at 3 µM; 360,000 compounds, 0.48% hits; AID 602248; in the data active = activation above about 15%;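 also: untransfected CHO-K1 host cells lacking M1 receptor as counterscreen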
# CHO-K1 Ca antag: counter-screen for M1 antagonists: effect in parental CHO-K1 cells; 360,000 compounds, 0.6% hits; inhibition, % at 3 µM; ATP-induced calcium, Fluo-8 fluorescence;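 active = inhibition above a per-plate cutoff, the plate's mean sample inhibition plus 3 SD, cut at about 24% in these data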;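 also: 0% = DMSO plus EC80 ATP and 100% = DMSO alone without ATP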
# Starred values were filed as active, the others as inactive. A selection: hits, their analogues and other compounds. The true share with any hit is near 2.3%.
SMILES,CHRM1 antagonist,CHRM1 PAM,M1 ag,M1 PAM parental,M1 ag parental,CHO-K1 Ca antag
O=C(Nc1cccc2ccccc12)N1CCc2ccccc2C1,-1,4,1,-8,0,20
Cc1ccc(Nc2nc(NCc3ccccc3)nc3ccsc23)c(C)c1,55*,-24,16,-11,2,18
CC(C)(C)C(=O)OCc1ccc(C2=CC(=O)CC(C)(C)C2=O)cc1,2,-5,1,0,2,-6
Cc1ccc(CCN2C(Nc3ccccc3)=NC[C@@H]2C)cc1,8,-7,-9,11,2,-1
C/C=C/c1cccc(-c2nc(C(=O)NC3CCC3)cc3c2[C@@H](CCO)N(S(=O)C(C)(C)C)C3)c1 (some centres undefined),-2,5,-5,8,1,7
CCN(CC)CCNC(=O)C1(c2ccccc2)CCCCC1,40*,-23,-8,12,1,-12
Cc1c(C(=O)NCc2cccc([N+](=O)[O-])c2)sc(=O)n1Cc1ccc(F)cc1,39*,-33,-9,5,5,-8
CCCCn1c2ccc(F)cc2c2nnc(SCCN3CCOCC3)nc21,-2,1,-8,7,2,4
Cc1ccc(C)c(N2CCN(C(=O)CCNS(=O)(=O)c3ccc4c(c3)oc(=O)n4C)CC2)c1,14,-14,1,-14,17*,-2
Cc1cccc(NC(=O)C(=O)NCC2CCCN2S(=O)(=O)c2ccccc2)c1 (centres undefined),13,-2,-3,13,2,0
CC(C)(C)c1ccc(CC(=O)N2CCC2(C)C(=O)Nc2cnc3ccccc3c2)cc1 (centres undefined),36*,-21,0,10,11,-2
O=S(=O)(c1ccccc1)N1CCC(Oc2ccc(-n3cnnn3)cc2)CC1,37,-15,2,-12,18*,2
COc1ccc(-c2csc(NC(=O)CSCc3c(C)noc3C)n2)cc1OC,-13,-5,1,6,5,-7
O=C(NCCc1cn2ccccc2n1)c1cc(COc2ccc3ncccc3c2)on1,33,-18,0,-11,19*,33*
Cc1ccc(C)c(C(C)NC(=S)NCc2ccc(F)cc2)c1 (centres undefined),11,-7,10,7,17*,-9
Cc1ccc(S(=O)(=O)N(C)C)cc1NC(=O)C(C)OC(=O)c1cc[n+]([O-])cc1 (centres undefined),-6,11,-2,10,0,-8
Cc1cc(-c2ccc(C)c(S(=O)(=O)NCC3CCN(Cc4ccc(F)cc4)CC3)c2)on1,-6,-4,-4,0,4,-14
COc1cc2cc(CCCOC(=O)c3ccco3)oc(=O)c2cc1OC,-7,10,-4,-1,0,2
CCCCC(=O)N(C)c1c(CC)nc2c(OCC=C(C)C)cccn12,-11,8,-7,9,0,4
Cc1ccc(-c2nc(P(=O)(c3ccccc3)c3ccccc3)c(N3CCOCC3)o2)cc1,-10,10,-5,17,0,-3
Cc1ccc(NC(=O)c2ccc(OC(=O)c3ccco3)cc2)cc1,-1,5,-3,6,1,-15
COc1ccc(C(CNc2nc(-c3cccnc3)nc3ccccc23)N(C)C)cc1 (centres undefined),33*,-31,-11,4,3,4
CC(=O)Cc1c(C(=O)O)c(C)nn1-c1ccccc1,3,0,-6,-15,-1,26*
Fc1ccccc1Cn1c2[n+](c3ccc(C(F)(F)F)cc31)CCCCC2,34*,-20,-9,6,0,-3
COc1ccccc1C1CCN(Cc2cccc([N+](=O)[O-])c2)CC1,35*,-22,-8,-16,0,-1
